HPGD inh: inhibitors of human 15-hydroxyprostaglandin dehydrogenase (HPGD); P15428; purified HPGD, NADH fluorescence kinetic, PGE2 substrate; Potency, µM, actives largely listed as inhibitors; 4.3% of 150,000 active; AID 894
Target sequence (P15428 whole entry, looked up): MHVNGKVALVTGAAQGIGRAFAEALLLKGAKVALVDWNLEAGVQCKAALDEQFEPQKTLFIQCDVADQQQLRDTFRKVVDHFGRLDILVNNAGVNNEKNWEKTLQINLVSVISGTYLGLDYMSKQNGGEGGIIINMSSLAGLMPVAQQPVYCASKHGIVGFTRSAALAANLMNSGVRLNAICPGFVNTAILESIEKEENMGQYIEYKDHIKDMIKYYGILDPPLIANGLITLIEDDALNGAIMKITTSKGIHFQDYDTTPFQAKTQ
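NADH formation kinetics: reaction with 30 uM PGE2 and 1 mM NAD+ (final), 20 nM enzyme, Tris-HCl pH 8 with Tween 20, after 15 min compound preincubation at room temperature. Fluorescence change, last versus first of five reads.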
Tau ThT inhib: blocks human tau fibril formation measured by thioflavin T; Potency, µM (series often up to 57.4 µM), most hits filed as inhibitors; P10636; recombinant tau K18 P301L, heparin-induced fibrillization, ThT fluorescence; 2.1% of 270,000 active; active = well fitted curve in the direction sought with a large enough effect; inconclusive = small, poorly fitted or top-dose-only effect, or another doubt; inactive = no such curve, though single readings can be large; an effect the other way counts as inactive or inconclusive; note: nearly all actives have a fitted effect of over 55% in size
Target sequence (P10636 561-689 P618L limits assumed): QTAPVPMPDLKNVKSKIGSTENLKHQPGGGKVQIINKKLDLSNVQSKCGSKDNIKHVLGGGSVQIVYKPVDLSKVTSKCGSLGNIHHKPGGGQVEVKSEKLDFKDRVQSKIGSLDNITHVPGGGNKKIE
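Fibril formation assay: tau K18 P301L at 15 uM with trace Alexa 594 label, heparin inducer 20 uM, pH 7 sodium acetate buffer, 37 C for 6 hr; endpoint ThT signal.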
Tau fibril FP: blocks human tau fibril formation measured by polarization. AID 1468. Potency, µM (doses to about 57.7 µM), actives largely listed as inhibitors. K18 P301L tau heparin fibrillization, Alexa594 FP, 6 h. 0.39% of 280,000 active; active = well fitted curve in the direction sought with a large enough effect; inconclusive = small, poorly fitted or top-dose-only effect, or another doubt; inactive = no such curve, though single readings can be large; an effect the other way counts as inactive or inconclusive; note: nearly all actives have a fitted effect of over 55% in size
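Steps: dispense K18 P301L tau (15 uM plus 0.24 uM Alexa 594 tracer, final) in pH 7 sodium acetate; add compound; add heparin (20 uM final); incubate 6 hr, 37 C; add ThT (30 uM final); after 1 hr ambient, read FP.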
ALDH1A1 block: ALDH1A1 (human) enzyme inhibition; AID 1030; P00352; Purified ALDH1A1, NADH fluorescence, propionaldehyde substrate; Potency, µM (doses to about 75.3 µM), actives largely listed as inhibitors; 7.3% of 220,000 active
JMJD2E inh: inhibitors of human JMJD2E histone demethylase; B2RXH2; JMJD2E catalytic domain, FDH-coupled NADH fluorescence (FDH is formaldehyde dehydrogenase); Potency, µM (series often up to 57.1 µM), hits mostly inhibitors; 1.6% of 230,000 active; note: nearly all actives have a fitted effect of over 50% in size
Tau fluor counter: counter-screen for tau fibril formation inhibitors | tau K18 P301L (four-repeat tau fragment) Alexa594 fluorescence, heparin fibrillization | Potency, µM (titrated, usually from 57.7 µM) | 0.93% of 280,000 active | AID 1463; active = well fitted curve in the direction sought with a large enough effect; inconclusive = small, poorly fitted or top-dose-only effect, or another doubt; inactive = no such curve, though single readings can be large; an effect the other way counts as inactive or inconclusive; note: nearly all actives have a fitted effect of over 55% in size
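Human K18 P301L tau (15 uM unlabeled plus 0.24 uM Alexa 594-labeled, final) in 100 mM sodium acetate pH 7 was mixed with compound and 20 uM heparin and incubated 6 hr at 37 C.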
Numbers stand for hits; [ ] = remark or other dose. Rows were chosen to be rich in hits. Some 9.9% of all compounds tested hit in one or more screens of this group. Unless noted, calls come from the whole dose curve; as a rule, active = well fitted inhibition curve with a large enough effect (not every such curve was filed as active); inconclusive = small, poorly fitted or top-dose-only effect, or another doubt; inactive = no such curve, though single readings can be large or run the other way.

For CCOC(=O)c1[nH]c(C)c(CCC(=O)N2CCN(c3cccc(C)c3C)CC2)c1C the results were Tau ThT inhib inconclusive, Tau fibril FP inactive and Tau fluor counter inactive.
For O=C(Oc1c(CN2CCOCC2)cc(Cl)c2cccnc12)c1ccccc1Cl the results were Tau ThT inhib inconclusive, Tau fibril FP inactive, ALDH1A1 block inactive, JMJD2E inh inconclusive and Tau fluor counter inactive.
For CCS(=O)(=O)Nc1ccc(C(=O)OC)cc1 the results were HPGD inh 14.1µM, Tau ThT inhib inactive, Tau fibril FP inactive, ALDH1A1 block inactive, JMJD2E inh inactive and Tau fluor counter inactive.
`CCOC(=O)c1cccc(NC(=O)CCS(=O)(=O)c2ccc3c(c2)CC(=O)N3C)c1` gave Tau ThT inhib inactive, Tau fibril FP inactive and Tau fluor counter inactive.
Screening COc1cc(-c2nnc(SCc3ccccc3Cl)o2)cc(OC)c1OC returned HPGD inh inactive, Tau ThT inhib inconclusive, Tau fibril FP inactive, ALDH1A1 block inconclusive, JMJD2E inh inactive and Tau fluor counter inactive.
`COCCc1nn2c(=O)cc(COC(=O)c3ccc4c(c3)OCO4)nc2s1` gave Tau ThT inhib inactive, Tau fibril FP inactive and Tau fluor counter inactive.
Cc1c(/C(O)=C2/C(=O)C(=O)N(CCN3CCOCC3)C2c2ccccn2)cnn1-c1ccccc1 (stereo not given) was read as Tau ThT inhib inconclusive, Tau fibril FP inactive, ALDH1A1 block inconclusive, JMJD2E inh inconclusive and Tau fluor counter inactive.
Screening COc1ccc(-c2cc(=O)c3cc(OC)ccc3o2)cc1 returned HPGD inh inconclusive, Tau ThT inhib inconclusive, Tau fibril FP inactive, ALDH1A1 block inconclusive, JMJD2E inh 0.708µM and Tau fluor counter inactive.
`Cn1nc(C(=O)NCc2ccccc2)c2ccccc2c1=O` gave HPGD inh inactive, Tau ThT inhib inactive, Tau fibril FP inactive, ALDH1A1 block 20µM, JMJD2E inh inactive and Tau fluor counter inactive.
O=[N+]([O-])c1cccc(/C=N/n2c(C3CCCCC3)n[nH]c2=S)c1 was read as HPGD inh 2.51µM, Tau ThT inhib inactive, Tau fibril FP inactive, ALDH1A1 block inactive, JMJD2E inh inconclusive and Tau fluor counter inactive.
Cc1ccc(-c2cc(C(=O)Nc3cc([N+](=O)[O-])ccc3C)no2)cc1F was read as Tau ThT inhib inconclusive, Tau fibril FP inactive and Tau fluor counter inconclusive.
`CC(=O)C1=C(C)NC(SCC(=O)c2ccc(Cl)cc2)=C(C#N)C1c1ccco1` (stereo not given) gave HPGD inh 32µM, Tau ThT inhib inconclusive, Tau fibril FP inactive, ALDH1A1 block 20µM, JMJD2E inh inactive and Tau fluor counter inconclusive.
For NNc1ccccc1C(F)(F)F the results were Tau ThT inhib inactive, Tau fibril FP inactive, ALDH1A1 block 18µM, JMJD2E inh inactive and Tau fluor counter inactive.
For O=c1cc(-c2ccccc2Cl)oc2c(NS(=O)(=O)c3cc(Cl)cc(Cl)c3O)ccc(O)c12 the results were HPGD inh 4.5µM, Tau ThT inhib 22µM, Tau fibril FP 32µM, ALDH1A1 block 10µM, JMJD2E inh inactive and Tau fluor counter inconclusive.
COc1ccc2nc(NC(=O)CSc3nc(C)cc(=O)[nH]3)sc2c1 was read as HPGD inh 28µM, Tau ThT inhib inconclusive, Tau fibril FP inactive, ALDH1A1 block inconclusive, JMJD2E inh inactive and Tau fluor counter inactive.
`COc1ccc(-c2nnc(SCC(=O)c3ccc(NC(C)=O)cc3)o2)cc1OC` gave Tau ThT inhib inconclusive, Tau fibril FP inactive and Tau fluor counter inactive.
`O=C(Cn1cnc2c(nnn2Cc2ccccc2)c1=O)c1ccccc1` gave HPGD inh 22.4µM, Tau ThT inhib inactive, Tau fibril FP inactive, ALDH1A1 block inactive, JMJD2E inh inactive and Tau fluor counter inactive.
Screening CC(=O)Oc1cccc(N2C(=O)C3C4C=CC(C4)C3C2=O)c1 (stereo not given) returned HPGD inh inactive, Tau ThT inhib inactive, Tau fibril FP inactive, ALDH1A1 block inactive, JMJD2E inh inactive and Tau fluor counter inactive.
Screening CN1C2CCC1/C(=C\c1ccccc1F)C(=O)/C2=C/c1ccccc1F returned HPGD inh inactive, Tau ThT inhib inconclusive, Tau fibril FP inactive, ALDH1A1 block inactive, JMJD2E inh inactive and Tau fluor counter inactive.
For O=C(N=C1c2ccccc2CN1c1cccc(Cl)c1)c1cccnc1 the results were HPGD inh inactive, Tau ThT inhib inconclusive, Tau fibril FP inactive, ALDH1A1 block inactive, JMJD2E inh inactive and Tau fluor counter inactive.
For CN(C(=O)CCc1nc(-c2ccccc2F)no1)c1ccc(Cl)cc1 the results were Tau ThT inhib inactive, Tau fibril FP inactive and Tau fluor counter inactive.
Cc1ccc(C(=O)c2cn(Cc3cc(C)ccc3C)c3nc(C)ccc3c2=O)cc1 was read as Tau ThT inhib inconclusive, Tau fibril FP inactive and Tau fluor counter inactive.
`O=C(CSc1nnnn1C1CCCCC1)NCc1ccc2c(c1)OCO2` gave HPGD inh inactive, Tau ThT inhib inactive, Tau fibril FP inactive, ALDH1A1 block 14µM, JMJD2E inh inactive and Tau fluor counter inactive.
Screening Cc1cnc(CNc2ncnc3ccc(-c4cccc(NS(C)(=O)=O)c4)cc23)cn1 returned ALDH1A1 block inactive.
Screening Cc1cccc(NC(=O)Cn2c(=O)n(CCCS(=O)(=O)C3CCCCC3)c(=O)c3ccccc32)c1 returned Tau ThT inhib inactive, Tau fibril FP inactive and Tau fluor counter inactive.
COc1ccc([N+](=O)[O-])cc1N(CC(=O)Nc1ccccc1C(=O)NC(C)C)S(C)(=O)=O was read as Tau ThT inhib inactive, Tau fibril FP inactive, ALDH1A1 block inactive, JMJD2E inh inactive and Tau fluor counter inactive.
Screening CCCCCN(C(=O)CN1CCC(Cc2ccccc2)CC1)c1c(N)n(CCCC)c(=O)[nH]c1=O returned Tau ThT inhib inactive, Tau fibril FP inactive, ALDH1A1 block inactive, JMJD2E inh inactive and Tau fluor counter inactive.
For CCOC(=O)CN(Cc1ccccc1)S(=O)(=O)c1ccc(NC(C)=O)cc1 the results were HPGD inh inactive, Tau ThT inhib inactive, Tau fibril FP inactive, ALDH1A1 block 5.62µM, JMJD2E inh inactive and Tau fluor counter inactive.
For COc1cc(/C=N/S(=O)(=O)CCc2ccccc2)ccc1O the results were HPGD inh inactive, Tau ThT inhib inactive, Tau fibril FP inactive, ALDH1A1 block 28µM, JMJD2E inh inactive and Tau fluor counter inactive.

Source: PubChem (National Center for Advancing Translational Sciences (NCATS))
